Results filed as inconclusive are left out. Activity calls are given as the source filed them. Unless noted, calls follow the shape of the dose curve; as a rule, active = well fitted curve in the direction sought with a large enough effect in the repeat runs; inconclusive = weak or mixed curves; inactive = no such curve, though single readings can be large; an effect the other way counts as inactive or inconclusive.
Tests used:
[1] = qHTS assay to identify small molecule agonists of the estrogen receptor alpha (ER-alpha) signaling pathway in the presence of an antagonist - cell viability counter screen (AID 1259386); details: VM7Luc4E2 viability, CellTiter-Fluor fluorescence, 22 h; series mostly up to 92.4 µM;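 also: cells exposed to compounds for 22 h at 37 °C before the viability read; nearly all actives have a fitted effect of over 30% in size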; also: potency is read from the fitted curve at half-maximal effect
Procedure, shortened: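 Read-out: CellTiter-Fluor fluorescence after 1hr reagent incubation, measured in the same wells as the luciferase readout. VM7Luc4E2 cells were exposed to 15 compound concentrations with 10.0nM ICI-182,780 for 22hr at 37C.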

[2] = biological target: Progesterone receptor (Homo sapiens) (UniProt P06401); assay: qHTS assay to identify small molecule agonists of the progesterone receptor (PR) signaling pathway (AID 1346784; calls by dose curve; also: nearly all actives have a fitted effect of over 30% in size); details: PR-UAS-bla HEK293T, beta-lactamase FRET ratio, 16 h; series mostly up to 92.4 µM
Procedure, shortened: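 Cells (PR-UAS-bla HEK 293T, GripTite) were plated in assay medium containing 2% charcoal-stripped FBS and incubated 6 hr. Test compounds in DMSO were added for 16 hr at 37C. FRET substrate was then loaded for 2 hr at room temperature before fluorescence reading.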

[3] = qHTS assay to identify small molecule agonists of the progesterone receptor (PR) signaling pathway - cell viability counter screen (AID 1346799; calls by dose curve; also: nearly all actives have a fitted effect of over 45% in size; also: potency is read from the fitted curve at half-maximal effect); details: PR-UAS-bla HEK293T viability, CellTiter-Glo luminescence, 16 h; series mostly up to 92.4 µM
Procedure, shortened: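 Cells (PR-UAS-bla HEK293T) are plated at 3,000/well in 2% charcoal-stripped FBS medium, rested 6 hr, dosed and incubated 16 hr at 37C. CellTiter-Glo is then added and luminescence measured after 30 min at room temperature.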

[4] = qHTS assay to identify small molecule antagonists of the TGF-beta/Smad signaling pathway - cell viability counter screen (AID 1346824); details: SBE-bla HEK293T viability, CellTiter-Glo luminescence; series mostly up to 76.8 µM; also: nearly all actives have a fitted effect of over 50% in size; also: potency is read from the fitted curve at half-maximal effect
Procedure, shortened: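 SBE-bla HEK 293T cells, incubated overnight, then compound plus 0.25 ng/mL TGF-beta1 (stock added) for 5 hr at 37 C. Viability was read in the same wells by CellTiter-Glo luminescence after 30 min at room temperature.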

[5] = qHTS assay to identify small molecule agonists of the TGF-beta/Smad signaling pathway - cell viability counter screen (AID 1346829); details: SBE-bla HEK293T viability, CellTiter-Glo luminescence, 5 h; series mostly up to 76.8 µM; also: top concentration of the series differs between compounds; nearly all actives have a fitted effect of over 45% in size
Procedure, shortened: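 Tox21 qHTS format: SBE-bla HEK 293T cells treated with DMSO-dissolved compounds for 5 hr; CellTiter-Glo luminescence after 30 min at room temperature.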

[6] = qHTS assay to identify small molecule agonists of the TGF-beta/Smad signaling pathway (AID 1346859; active = well fitted activation curve with a large enough effect in the signal ratio in the repeat runs, not every such curve was filed as active; the % refers to the signal ratio); details: SBE-bla HEK293T, TGF-beta/Smad beta-lactamase reporter, 5 h; series mostly up to 76.8 µM
Procedure, shortened: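 Reporter line: HEK 293T with stably integrated SBE-controlled beta-lactamase. Compound exposure lasts 5 hr at 37 C and 5% CO2; substrate loading follows for 2 hr at room temperature, with emission read at 460 and 530 nm.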

[7] = qHTS assay to identify small molecule antagonists of the progesterone receptor (PR) signaling pathway - cell viability counter screen (AID 1346798); details: PR-UAS-bla HEK293T viability, CellTiter-Glo luminescence, 16 h; series mostly up to 92.4 µM; also: nearly all actives have a fitted effect of over 50% in size; also: potency is read from the fitted curve at half-maximal effect
Procedure, shortened: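 Counter screen for cytotoxicity: viability of PR-UAS-bla HEK293T cells was measured with CellTiter-Glo luminescence following 16 hr compound exposure in the presence of R5020.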

[8] = biological target: Thyrotropin-releasing hormone receptor (Homo sapiens) (UniProt P34981); assay: qHTS assay to identify small molecule antagonists of the thyrotropin-releasing hormone receptor (TRHR) signaling pathway (AID 1346877; active = well fitted inhibition curve with a large enough effect in the repeat runs, not every such curve was filed as active); details: TRHR-HEK293, TRH-induced calcium fluorescence, antagonist mode; series mostly up to 51.3 µM
Procedure, shortened: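 HEK293/TRHR cells, 18 h, 37 °C; Ca2+ dye 2 h; cpd 5 min RT; TRH 1 nM final; fluorescence read 3 min, 1 s intervals; 15 concs, triplicate.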

[9] = biological target: Thyrotropin-releasing hormone receptor (Homo sapiens) (UniProt P34981); assay: qHTS assay to identify small molecule agonists of the thyrotropin-releasing hormone receptor (TRHR) signaling pathway (AID 1346891; calls by dose curve;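 also: HEK293 cells expressing TRHR with calcium dye readout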); details: TRHR-HEK293 calcium fluorescence, agonist mode; series mostly up to 57.6 µM
Procedure, shortened: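 Cells: TRHR-Hek293, seeded and incubated 18 h. Dye loading: 2 h at 37 °C. Compound added from DMSO stock by pin tool. Read-out: kinetic calcium fluorescence over 3 min.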

[10] = biological target: Progesterone receptor (Homo sapiens) (UniProt P06401); assay: qHTS assay to identify small molecule antagonists of the progesterone receptor (PR) signaling pathway (AID 1346795; active = well fitted inhibition curve with a large enough effect in the signal ratio in the repeat runs, not every such curve was filed as active; the % refers to the signal ratio; also: potency is read from the fitted curve at half-maximal effect); details: PR-UAS-bla HEK293T, beta-lactamase FRET ratio, 16 h; series mostly up to 92.4 µM
Procedure, shortened: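 Antagonist mode: compounds tested against 1 nM (final) promegestone stimulation in HEK293T cells expressing PR-UAS-bla reporter, 16 hr at 37C, 5% CO2; beta-lactamase activity detected via B/G FRET substrate after 2 hr at room temperature.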

Measured: Potency

Sequence of Progesterone receptor (Homo sapiens) (P06401 whole entry, looked up): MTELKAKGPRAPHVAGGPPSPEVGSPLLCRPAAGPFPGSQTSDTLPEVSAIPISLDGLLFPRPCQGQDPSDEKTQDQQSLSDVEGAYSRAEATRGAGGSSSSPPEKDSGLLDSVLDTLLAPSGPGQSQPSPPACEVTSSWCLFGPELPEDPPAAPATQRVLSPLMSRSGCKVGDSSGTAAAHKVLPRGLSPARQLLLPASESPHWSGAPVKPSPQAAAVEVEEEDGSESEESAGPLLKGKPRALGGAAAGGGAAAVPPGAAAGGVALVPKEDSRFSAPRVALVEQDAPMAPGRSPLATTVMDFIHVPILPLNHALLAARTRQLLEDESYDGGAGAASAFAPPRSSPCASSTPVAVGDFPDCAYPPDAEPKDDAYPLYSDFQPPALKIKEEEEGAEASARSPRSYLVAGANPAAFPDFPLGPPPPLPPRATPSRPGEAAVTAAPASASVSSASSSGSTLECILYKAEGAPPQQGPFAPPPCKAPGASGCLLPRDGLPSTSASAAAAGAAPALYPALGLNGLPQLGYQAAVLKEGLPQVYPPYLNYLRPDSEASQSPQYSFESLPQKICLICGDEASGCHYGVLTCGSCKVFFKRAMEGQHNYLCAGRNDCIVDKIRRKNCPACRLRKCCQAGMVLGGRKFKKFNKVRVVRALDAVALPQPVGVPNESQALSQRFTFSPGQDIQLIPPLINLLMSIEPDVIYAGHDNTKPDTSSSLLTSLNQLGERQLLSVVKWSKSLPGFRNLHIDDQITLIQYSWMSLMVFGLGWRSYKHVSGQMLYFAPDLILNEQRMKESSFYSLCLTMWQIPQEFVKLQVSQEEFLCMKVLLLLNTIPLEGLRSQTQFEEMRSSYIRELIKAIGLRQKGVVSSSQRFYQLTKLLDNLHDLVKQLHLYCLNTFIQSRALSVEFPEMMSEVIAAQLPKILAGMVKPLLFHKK
Sequence of Thyrotropin-releasing hormone receptor (Homo sapiens) (P34981 whole entry, looked up): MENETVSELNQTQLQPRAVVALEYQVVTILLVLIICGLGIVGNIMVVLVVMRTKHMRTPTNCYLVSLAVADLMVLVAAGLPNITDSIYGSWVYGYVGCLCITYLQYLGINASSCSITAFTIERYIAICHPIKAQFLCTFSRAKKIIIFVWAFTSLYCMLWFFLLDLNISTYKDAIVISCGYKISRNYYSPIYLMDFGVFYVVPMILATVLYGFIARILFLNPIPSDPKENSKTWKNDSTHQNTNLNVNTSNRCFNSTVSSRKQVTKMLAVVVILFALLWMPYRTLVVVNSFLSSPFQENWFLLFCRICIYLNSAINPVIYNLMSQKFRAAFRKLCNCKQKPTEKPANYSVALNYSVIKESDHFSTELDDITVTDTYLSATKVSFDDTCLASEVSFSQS

CC1COC2(c3ccccc3Cl)c3cc(Cl)ccc3NC(=O)CN12 (configuration not stated)
inactive: [1] | [2] | [3] | [4] | [5]

CC(CCc1ccccc1)NC(C)C(O)c1ccc(O)cc1 (configuration not stated)
inactive: [1] | [2] | [3] | [4] | [5] | [6]

c1cc[c]([Hg][c]2ccccc2)cc1
not listed: [3] | [4] | [10]
inactive: all other assays above

CCOC(=O)/C=C(C)/C=C/C[C@@H](C)CCCC(C)C
not listed: [6] | [10]
inactive: all other assays above

Nc1n[nH]c(N)n1
not listed: [7] | [10]
inactive: all other assays above

CC(=O)[C@H]1CC[C@H]2[C@@H]3CC[C@H]4C[C@H](O)CC[C@]4(C)[C@H]3C(=O)C[C@]12C
not listed: [10]
inactive: all other assays above

COC(=O)C(C)Oc1ccc(Oc2ccc(Cl)cc2Cl)cc1 (configuration not stated)
inactive: [1] | [2] | [7] | [4] | [5] | [6]

CSc1nc(N=[N+]=[N-])nc(NC(C)C)n1
not listed: [10]
inactive: all other assays above

N#Cc1ccncc1
not listed: [8] | [9] | [10]
inactive: all other assays above

COP(=S)(OC)Oc1c(Cl)cc(C)cc1Cl
active: [10] 27.3 µM
not listed: [3] | [7]
inactive: all other assays above

COC(=O)c1c(C(F)F)nc(C(F)(F)F)c(C2=NCCS2)c1CC(C)C
not listed: [10]
inactive: all other assays above

CCN(CC)c1nc(C)cc(OP(=S)(OC)OC)n1
not listed: [7] | [10]
inactive: all other assays above

O=C(NCO)NCO
not listed: [8] | [9] | [10]
inactive: all other assays above

O=C1CN2CCOC2(c2ccccc2Cl)c2cc(Cl)ccc2N1 (configuration not stated)
not listed: [8] | [9] | [10]
inactive: all other assays above

CC1(C)CON(Cc2ccccc2Cl)C1=O
not listed: [6] | [10]
inactive: all other assays above

CCOP(=S)(OCC)Oc1ncn(-c2ccccc2)n1
not listed: [10]
inactive: all other assays above

CCCSP(=S)(OCC)Oc1ccc(Cl)cc1Cl (configuration not stated)
not listed: [3] | [10]
inactive: all other assays above

C#CCN1C(=O)COc2cc(F)c(N3C(=O)C4=C(CCCC4)C3=O)cc21
not listed: [3] | [7]
inactive: all other assays above

O=[N+]([O-])c1ccc(CBr)cc1
not listed: [3] | [7]
inactive: all other assays above

Cc1nnc2n1-c1sc(CCC(=O)N3CCOCC3)cc1C(c1ccccc1Cl)=NC2
inactive: [1] | [10] | [7] | [3] | [4] | [5]

C=CCC1=C(C)[C@@H](OC(=O)[C@@H]2[C@@H](C=C(C)C)C2(C)C)CC1=O
inactive: [8] | [9]
active: [1] 48.6 µM | [10] 27.3 µM | [4] 49 µM

N#CC(Cl)(Cl)Cl
inactive: [1] | [7] | [3] | [4] | [5]

Clc1cccc(N2CCNCC2)c1
inactive: [2] | [10] | [4] | [5] | [6]

CCNc1nc(NC(C)C)nc(OC)n1
not listed: [2] | [10]
inactive: all other assays above

O=[N+]([O-])c1ccc2c3c(cccc13)CC2
active: [10] 24.3 µM
not listed: [2]
inactive: all other assays above

C[C@]1(O)CC[C@H]2[C@@H]3CCC4=CC(=O)CC[C@]4(C)[C@@]3(F)[C@@H](O)C[C@@]21C
inactive: [1] | [7] | [5]

Cc1ncc2n1-c1ccc(Cl)cc1C(c1ccccc1F)=NC2
inactive: [1] | [2] | [4] | [5] | [9]

CCC/C(=N\OCC)C1=C(O)CC(CC(C)SCC)CC1=O (configuration not stated)
not listed: [7] | [10]
inactive: all other assays above

O=C(CCCN1CCC(n2c(=O)[nH]c3ccccc32)CC1)c1ccc(F)cc1
inactive: [1] | [2] | [4] | [5] | [6]

COc1ccc2c(c1OC)CN1CCc3cc4c(cc3C1C2)OCO4 (configuration not stated)
not listed: [1] | [10]
inactive: all other assays above

COc1cc2c(cc1OC)[C@@]13CCN4CC5=CCO[C@H]6CC(=O)N2[C@H]1[C@H]6[C@H]5C[C@H]43
not listed: [1]
inactive: all other assays above

CCN(CC)CCOC(=O)C(C)(c1ccccc1)c1ccccc1
not listed: [1]
inactive: all other assays above

ClCCCN1CCN(c2cccc(Cl)c2)CC1
active: [3] 1.19 µM
inactive: [1] | [4] | [5] | [8] | [9]

CCOC(=O)C1(c2ccccc2)CCN(CCc2ccc(N)cc2)CC1
not listed: [1] | [8] | [9]
inactive: all other assays above

C[C@H]1CCC[C@H](O)CCCCCc2cc(O)cc(O)c2C(=O)O1
inactive: [2] | [4] | [5] | [6] | [8] | [9]

CC1(C)COP(Oc2ccccc2)OC1
not listed: [2] | [7] | [10]
inactive: all other assays above

CCOP(=S)(OCC)Oc1nc(Cl)n(C(C)C)n1
not listed: [2] | [3] | [7]
inactive: all other assays above

COc1cccc(C(=O)NN(C(=O)c2cc(C)cc(C)c2)C(C)(C)C)c1C
not listed: [1]
inactive: all other assays above

N#CC(CCc1ccc(Cl)cc1)(Cn1cncn1)c1ccccc1 (configuration not stated)
active: [1] 61.1 µM | [7] 30.6 µM | [4] 54.9 µM

CC(CC(C#N)(c1ccccc1)c1ccccc1)N(C)C (configuration not stated)
inactive: [2] | [4] | [5] | [6] | [8] | [9]

COc1cccc2c1cc([N+](=O)[O-])c1c(C(=O)O)cc3c(c12)OCO3
inactive: [2] | [4] | [5] | [8] | [9]
active: [1] 61.1 µM

CC(C)(C)C(=O)C(Oc1ccc(Cl)cc1)n1cncn1 (configuration not stated)
inactive: [2] | [4] | [5] | [6] | [8] | [9]

C#C[C@]1(O)C=C[C@H]2[C@@H]3CCC4=CC(=O)CC[C@@H]4[C@H]3CC[C@@]21CC
not listed: [2] | [3] | [7]
inactive: all other assays above

[O]=[Cd]
not listed: [1]
inactive: all other assays above

O=C(Nc1ccccc1)N(Cc1ccc(Cl)cc1)C1CCCC1
not listed: [1] | [3] | [10]
inactive: all other assays above

Fc1ccc(C2(Cn3cncn3)OC2c2ccccc2Cl)cc1 (configuration not stated)
not listed: [3] | [7] | [10]
inactive: all other assays above

O=C1OC(CCN2CCCCC2)OC1(c1ccccc1)c1ccccc1 (configuration not stated)
not listed: [2] | [3] | [10]
inactive: all other assays above

COC(C)(C)C
inactive: [1] | [10] | [7] | [4] | [5] | [6]

O=[N+]([O-])c1cccc2c([N+](=O)[O-])cccc12
not listed: [2] | [3] | [7]
inactive: all other assays above

CCOC(=O)NC(=S)Nc1ccccc1NC(=S)NC(=O)OCC
not listed: [7] | [8] | [10]
inactive: all other assays above

CC(COc1ccc(Oc2ccccc2)cc1)Oc1ccccn1 (configuration not stated)
not listed: [3] | [7] | [10]
inactive: all other assays above

CC1=C(C(=O)Nc2ccccc2)S(=O)(=O)CCO1
inactive: [2] | [4] | [5]

CC1(C)C(=O)NC(=O)NC1=O
inactive: [1] | [2] | [4] | [5] | [8] | [9]

CCCCCCBr
inactive: [1] | [7] | [3] | [4] | [5] | [6]

CCC(C)(C)c1cc(-n2nc3ccccc3n2)c(O)c(C(C)(C)CC)c1
inactive: [1] | [7] | [4] | [5] | [6]

CN/C(=N\[N+](=O)[O-])NCC1CCOC1 (configuration not stated)
not listed: [2] | [7] | [10]
inactive: all other assays above

Nc1cc(Cl)ccc1O
not listed: [1] | [10]
inactive: all other assays above

Source: PubChem BioAssay (Tox21)
